These results are taken from PubChem BioAssay (NCATS).

Inconclusive results are not listed. Active and inactive are the calls of the source. Calls follow the shape of the dose curve; as a rule, active = well fitted cell-killing curve with a large enough effect; inconclusive = small, poorly fitted or top-dose-only effect; inactive = flat fitted curve, though single readings scatter.

A short description of this experiment: MultiTox-Fluor Cytotoxicity Assay - LYMP1-001 - Live Cells (AID 947). Particulars: LYMP1-001 lymphoblastoid cells, live-cell protease fluorescence viability; series mostly up to 92.2 µM. An excerpt:
NIH Chemical Genomics Center [NCGC]
NIH Molecular Libraries Screening Centers Network [MLSCN]
National Institutes of Environmental Health Sciences [NIEHS]
National Toxicology Program [NTP]
We have developed a 1536-well cell-based assay for quantitative high throughput screening (qHTS) against a number of cell lines to determine in vitro cytotoxicity of small molecules. This particular assay uses a human lymphoblastoid cell line (LYMP1-001) purchased from Coriell Institute.
NCGC Assay Protocol Summary:
The MultiTox-Fluor Cytotoxicity Assay (Promega) is a homogeneous method to simultaneously measure the relative number of live and dead cells in culture by detecting changes in cell membrane integrity. There are two fluorogenic peptide substrates in the assay reagent. Viable cells are determined when the cell-permeant substrate (GF-AFC) enters the cell and is cleaved by protease from live cells resulting in liberated fluorophore. This live-cell protease activity restricted to viable cells is proportional to cell number. The dead cells are determined by using fluorogenic cell-impermeant peptide substrate (bis-AAF-R110) which cleaved by dead cell proteases leaking from damaged cell membrane.
Using the MultiTox-Fluor Cytotoxicity Assay, the relative number of live cells was measured in the lymphoblastoid cell line with complete culture medium following compound treatment for 16 hours. The assay was performed in opaque black Kalypsys 1536-well plates. In the screen, tetraoctylammonium bromide was used as positive control. Library compounds were measured for their ability to cause acute toxicity in the cell line, as reflected by a decrease in live cell protease activity, in a concentration-dependent manner. […] AC50 values were determined from concentration-response data modeled with the standard Hill equation.
qHTS protocol for MultiTox-Fluor Cytotoxicity assay
[Step] [Parameter] [Value] [Description]
1. Reagent; 5 uL; 2500 lymphoblastoid cells/well
2. Time; 5 hr; 37 C incubation
4. Controls; 23 nL; Tetraoctylammonium bromide 6.4pM to 92 uM
5. Time; 16 hr; 37 C incubation
6. Reagent; 5 uL; MuliTox-Fluor Assay reagent
7. Time; 60 min; Room Temperature
8. Detection; live-cell fluorescence (Ex/Em=405/510); EnVision plate reader
Keywords: cell viability, cytotoxicity, lymphoblastoid cell line, fluorescence, NTPHTS, NTPHTS_NCGC, NIEHS, EPA, DSSTox, MLSMR, MLSCN, NIH Roadmap, qHTS, NCGC
In the case of `ClCCl`, the compound was called inactive. Under `Cc1cccc2ccccc12` stands “inactive”; under `Cc1ccc(Cl)cc1N`, “inactive”. Then `O=C(O)c1ccccc1[N+](=O)[O-]`, with “inactive”; and `C=Cc1ccccn1`, with “inactive”. Turning to `Oc1c(Cl)ccc(Cl)c1Cl`, the outcome was inactive. In the case of `CC(C)=CCl`, the call was inactive. On to `CC(=O)c1cccc([N+](=O)[O-])c1`, for which the compound was classed as inactive.

Turning to `c1ccc(Nc2ccccc2)cc1`, the outcome was inactive. Regarding `FB(F)F`, the compound was called inactive. Under `O=C1OC(=O)c2c(Cl)c(Cl)c(Cl)c(Cl)c21` stands “inactive”; under `NC(=O)NC(N)=O`, “inactive”; under `Cc1ccc(C(=O)O)cc1`, “inactive”.

On to `Cc1ccc(N(C)C)cc1`, for which the outcome was inactive.

`O=C(O)CCSSCCC(=O)O`: the call was inactive. `CC(C)C(C)C`: the outcome was inactive. Under `CSCCC=O` stands “inactive”; under `CCC(=O)/C=C/C1C(C)=CCCC1(C)C` (stereo not given), “inactive”; under `Cc1c(N)cccc1N`, “inactive”.

For `CN(C)c1cccc(O)c1`, the compound was classed as inactive. Then `CC(=O)c1ccccn1`, with “inactive”; and `CCCCC(C=O)CC` (stereo not given), with “inactive”; and `CCN(C(=O)N(CC)c1ccccc1)c1ccccc1`, with “inactive”. Then `NCCCCCCN`, with “inactive”; and `CC(C)(c1cc(Br)c(OCC(Br)CBr)c(Br)c1)c1cc(Br)c(OCC(Br)CBr)c(Br)c1` (stereo not given), with “inactive”. Then `O=C1OC(=O)c2c(Br)c(Br)c(Br)c(Br)c21`, with “inactive”; and `C=C(C)C(=O)OC`, with “inactive”. `O=[N+]([O-])c1cc(C(F)(F)F)ccc1Cl`: the result was inactive. Under `Nc1cccc(S(=O)(=O)O)c1` stands “inactive”; under `CCC(O)C(C)(C)C` (stereo not given), “inactive”. Under `ON=C1CCCCC1` stands “inactive”. Then `CCC(C)O` (stereo not given), with “inactive”. For the compound `O=[N+]([O-])c1ccc(Cl)cc1Cl`, the outcome was inactive. Then `Cc1cc(C)cc(O)c1`, with “inactive”; and `BrC(Br)C(Br)Br`, with “inactive”.

`c1ccc2n[nH]nc2c1`: the compound was classed as inactive. Under `C=C(C)C(=O)OCC(C)C` stands “inactive”; under `CCOC(=O)OCC`, “inactive”; under `C=C(C)OC(C)=O`, “inactive”. On to `Cc1ccc2ccccc2c1[N+](=O)[O-]`, for which the compound was classed as inactive.
